BoNT-A LC inh2: blocks Botulinum neurotoxin A light chain protease; inhibition, % at 10 µM; multiplex microsphere protease substrate cleavage, flow cytometry; AID 588499; 360,000 tested, 0.17% active; further: plate controls were buffer without enzyme for full effect and enzyme alone for no effect
Autofluor counter: counter-screen for toxin protease inhibitors: compound fluorescence; compound autofluorescence counterscreen, microsphere flow cytometry; active compounds read high; fluorescence intensity (no concentration beside the values); 360,000 tested, 3.1% active; in the data active means fluorescence intensity above about 16000; inconclusive means no clear call, values can overlap the other calls
Anthrax LF prot: inhibitors of Bacillus anthracis lethal factor protease | P15917 | multiplex microsphere protease cleavage assay, LF | inhibition, % at 10 µM | 360,000 tested, 0.12% active | AID 588501; further: plate controls were buffer without enzyme for full effect and enzyme alone for no effect
Target sequence (P15917 whole entry, looked up): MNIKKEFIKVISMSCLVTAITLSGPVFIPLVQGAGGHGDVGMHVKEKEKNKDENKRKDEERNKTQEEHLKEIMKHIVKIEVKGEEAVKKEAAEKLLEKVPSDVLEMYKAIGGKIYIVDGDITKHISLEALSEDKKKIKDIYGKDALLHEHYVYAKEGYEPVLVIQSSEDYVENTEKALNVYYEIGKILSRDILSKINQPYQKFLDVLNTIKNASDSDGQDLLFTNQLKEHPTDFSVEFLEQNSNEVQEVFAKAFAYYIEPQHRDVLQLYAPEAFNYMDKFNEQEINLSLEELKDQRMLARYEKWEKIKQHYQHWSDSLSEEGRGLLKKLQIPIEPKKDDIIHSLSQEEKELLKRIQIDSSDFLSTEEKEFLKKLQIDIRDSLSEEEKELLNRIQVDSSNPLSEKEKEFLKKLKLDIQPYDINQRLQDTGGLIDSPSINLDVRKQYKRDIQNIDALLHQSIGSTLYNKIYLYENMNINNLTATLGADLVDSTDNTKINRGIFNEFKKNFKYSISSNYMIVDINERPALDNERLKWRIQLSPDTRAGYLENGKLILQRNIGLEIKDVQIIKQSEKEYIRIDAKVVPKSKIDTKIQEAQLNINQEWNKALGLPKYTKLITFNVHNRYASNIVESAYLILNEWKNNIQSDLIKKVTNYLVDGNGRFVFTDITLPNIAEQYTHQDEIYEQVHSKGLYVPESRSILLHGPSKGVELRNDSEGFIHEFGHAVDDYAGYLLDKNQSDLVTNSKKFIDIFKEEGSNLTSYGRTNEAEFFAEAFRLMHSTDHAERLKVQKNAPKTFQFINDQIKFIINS
BoNT-F LC inh: inhibitors of Botulinum neurotoxin F light chain protease; inhibition, % at 10 µM; 360,000 tested, 0.22% active; Multiplex microsphere protease cleavage assay, flow cytometry; AID 588497; in the data active means inhibition above about 35%, passing the limit was not always enough; inconclusive means no clear call, values can overlap the other calls; further: plate controls were buffer without enzyme for full effect and enzyme alone for no effect
Starred values were filed as active, the others as inactive; ? = inconclusive. Only some compounds are listed: those with a hit (about 3.5% of all), similar ones and a draw of the others. Unless noted, no stated cut-off is given here; in the data, active means inhibition above about 30%; inconclusive means no clear call, values can overlap the other calls; inactive means below that.

SMILES	BoNT-A LC inh2	Autofluor counter	Anthrax LF prot	BoNT-F LC inh
O=C(NCC1CCCO1)c1cccc(S(=O)(=O)N2CCOCC2)c1 (configuration not stated)	-0.8	5988	-1.7	-11.3
Cc1ccc(S(=O)(=O)Nc2cc(=O)[nH]c(SCC(=O)Nc3cccc(C(F)(F)F)c3)n2)cc1	-8.6	3088	2.7	-53.7
CC1CC(C)CN(C(=O)C(C)N(C)CC(=O)Nc2ccc(F)cc2)C1 (configuration not stated)	-0.1	4288	-7.7	-8.8
O=C(NC(Cc1ccccc1)C(=O)O)c1ccc(S(=O)(=O)N2CCCC2)cc1 (configuration not stated)	1.6	10284	0.1	8.5
Cc1ccc(OCCn2c(C3CC(=O)N(Cc4ccccc4)C3)nc3ccccc32)cc1 (configuration not stated)	0.2	4297	-5.2	-9.7
COc1ccc(NC(=O)C2(C)Cc3c(-c4ccc5c(c4)OCO5)ccnc3O2)cn1 (configuration not stated)	0.0	3436	6.2	4.4
Cc1cccc(OC(C)c2ccnc3nc(/N=C/N(C)C)nn23)c1 (configuration not stated)	-2.7	21315*	0.1	-3.9
COc1ccc(C(=O)NCC(=O)OCc2c(Cl)cccc2Cl)cc1OC	1.7	?	3.1	4.4
O=C(NCc1ccco1)c1cc2c(s1)CCCCC2	10.5	18946*	-19.1	12.6
Cc1c(C(=O)Nc2nccs2)oc2ccccc12	0.6	3747	-2.6	-2.7
COc1ccc(-c2ccc(CN3C(C)C(=O)N(Cc4cn(CCC5OCCO5)nn4)CCS3(=O)=O)cc2)cc1 (configuration not stated)	0.3	3426	-2.0	5.0
CCCCNC(=O)c1nc(C2CCN(S(=O)(=O)c3ccccc3C(F)(F)F)CC2)oc1-c1cccc(C(F)(F)F)c1	-0.6	6036	-4.6	-9.6
COc1ccc(N2CCN(Cc3cc4c(cc3O)CCC4)CC2)cc1	-3.6	22399*	0.0	-4.6
COc1ccc(OC)c(NC(=O)CSc2nccn2Cc2ccco2)c1	0.2	6286	0.3	9.9
O=C(NCC12CC3CC(CC(C3)C1)C2)c1nn2cccnc2c1Cl	0.3	16281*	-3.7	0.8
O=C(O)c1cc(Cl)ccc1NC(=O)C1CCCO1 (configuration not stated)	-0.4	9580	2.8	-8.7
O=C(COc1ccc2ccc(=O)oc2c1)Nc1ccc2c(c1)OCCO2	-6.6	21506*	2.1	-10.7
Clc1ccc(CSc2ncn(-c3ccccc3)n2)cc1	-6.4	21528*	-1.3	-8.3
CC(=NN1CC(=O)NC1=O)c1ccc([N+](=O)[O-])o1	-0.9	3958	-4.9	-3.7
CCOC(=O)CSc1nc2cc(C(=O)NCc3ccco3)ccc2c(=O)n1C1CCCCC1	0.2	16581*	-1.1	0.5
CCOC(=O)C1=C(O)CCn2c1nc1ccccc12	9.1	19422*	-7.2	10.6
COc1ccc(C2C3=C(CC(C)(C)CC3=O)Nc3c2c(=O)[nH]c(=O)n3Cc2ccccc2)cc1OC (configuration not stated)	-1.0	23655*	-1.9	-3.9
OC(c1ccccc1)c1nc(-c2cccc(C(F)(F)F)c2)cs1 (configuration not stated)	-0.1	3721	-1.6	-3.5
COc1ccc(Br)cc1CN(C)C(=O)c1ccccc1OCc1c(C)noc1C	0.8	5703	-1.5	-6.8
CC(C)Cn1c(-c2csc3c2CCCC3)n[nH]c1=S	-2.7	17069*	-6.7	-7.9
SMILES	BoNT-A LC inh2	Autofluor counter	Anthrax LF prot	BoNT-F LC inh
C=CCn1c(C)cc(C)c(C#N)c1=O	0.1	22789*	-4.9	1.3
CCOC(=O)CN1CC(C)(C)N(CC(=O)OCC)CC1(C)C	-0.4	3580	-4.7	-11.3
OC[C@@H]1CN(CCN2CCOCC2)C[C@H](n2cnc3c(N4CCOCC4)ncnc32)O1	-0.1	4025	-6.7	-1.3
CC(C)C[C@H]1CN(CCCC[C@H]2CNC(=O)C(=O)N2Cc2ccccc2)C(=O)C(=O)N1CC1CCCCC1	0.2	5193	-9.1	-0.7
c1ccc(Nc2nc(N3CCCCC3)nc(N3CCCCC3)n2)cc1	0.2	4303	1.7	8.9
CCc1nc2ccc(C(=O)NCc3ccc4c(c3)OCO4)cn2c1N(C)Cc1ccc(OC)cc1	-0.5	3109	-1.9	-8.1
COc1ccc(-c2cc(-c3ccc(OC)cc3)nc(-c3ccc4c(c3)NC(=O)CO4)c2)cc1	-2.2	23016*	-3.8	-3.4
COC(=O)[C@H](C)NC(=O)NCc1ccco1	1.0	20251*	0.9	1.2
COc1nn(CC(=O)N2N=C(C(F)F)CC2(O)C(F)F)cc1[N+](=O)[O-] (configuration not stated)	-2.6	23495*	-3.4	-3.6
Cc1ccccc1NC(=O)NCCCN1CCCC1	?	22559*	-1.3	0.6
S=c1[nH]c2cc(Cl)c3cccnc3c2o1	-5.1	3653	-6.2	-15.0
Nc1nnc(SCC(=O)N2CCN(Cc3ccccc3)CC2)s1	?	16406*	1.5	0.1
COc1ccccc1N1CCN(C(=O)c2cc(-c3ccc(C)cc3)on2)CC1	0.2	6118	6.2	6.9
COc1ccc(-c2nnc(SCCC(=O)O)n2-c2ccccc2)cc1OC	-4.7	25005*	-2.4	-7.5
Fc1cccc(Cl)c1CNc1ccc(N2CCCC2)cc1	-0.6	2305	-9.2	-34.7
C=CCN1C(=O)/C(=C/c2ccsc2)SC1=S	-1.9	4206	-3.8	-5.8
OC1(c2cccc(C(F)(F)F)c2)CCNCC1	0.0	20667*	-4.9	-4.3
S=c1[nH]ncn1/N=C/c1cccc(Oc2ccccc2)c1	1.6	4208	0.3	8.0
O=C(NCc1ccccn1)c1cc(S(=O)(=O)N2CCN(c3ccccc3)CC2)ccc1Cl	?	22854*	-4.1	-2.2
CNC(=O)OCc1nc(SSC(C)(C)C)n(C)c1COC(=O)NC	0.6	3510	-9.6	-11.5
CCN(C(=O)c1cccs1)c1nc(-c2ccc(OC)cc2)cs1	0.0	4143	-2.9	-0.8
CCOCCCn1c(=S)[nH]c2cc(C(=O)N3CCOCC3)ccc2c1=O	-2.0	17022*	0.8	-5.3
CC(=O)c1ccc(N2CCN(C(=O)c3ccc4c(=O)n(-c5ccccc5)c(=O)[nH]c4c3)CC2)cc1	1.5	22374*	-1.1	1.4
Cn1c(=O)c2c(ncn2Cc2cccc(Cl)c2)n(C)c1=O	-0.1	10077	5.9	-3.4
CCOc1ccc(C(=O)N2CCC(C(=O)c3ccc4c(c3)OCCO4)CC2)cc1	0.7	17361*	0.7	-0.2
SMILES	BoNT-A LC inh2	Autofluor counter	Anthrax LF prot	BoNT-F LC inh
COc1ccc(NC(=O)c2cc3n(n2)C(C(F)(F)F)CC(c2ccc4c(c2)OCO4)N3)cc1OC (configuration not stated)	20.5	15027	-18.2	24.1
CCCCN(C(=O)Nc1ccc(Cl)cc1)C1CCN(C(C)=O)CC1	5.2	17864*	0.6	7.2
CC(=O)Nc1ccc(S(=O)(=O)NCCC(=O)N2CCc3ccccc32)cc1	-0.7	5800	-1.6	-0.3
O=C(CSc1nc(O)cc(=O)n1-c1ccccc1)NCc1ccccc1	-1.5	16693*	-0.8	-1.3
Cc1cc(C)c2nc(-c3ccccn3)cc(C(=O)Nc3ccc(S(=O)(=O)Nc4cc(C)on4)cc3)c2c1	?	16205*	-7.0	-2.0
CC(=O)Nc1cccc(-c2cc(NC(C)=O)c3ncc(-c4cccc(C(F)(F)F)c4)n3c2)c1	-0.4	4033	-1.8	-3.1
CCSc1nc2ccccc2n1C(=O)c1ccc(S(=O)(=O)N2CCCCCC2)cc1	0.6	1997	-0.9	0.3
O=C(COC(=O)c1cnccn1)c1ccc2c(c1)CCCC2	1.8	20610*	-4.9	2.3
